Test results published in the supplement of paper PMC13380429.

Test system: Vero E6 infected with SARS-CoV-2
Test: inhibition of SARS-CoV-2 cytopathic effect; higher = more antiviral protection, active = above 15
Settings: 48 h

Measured: inhibition of SARS-CoV-2 cytopathic effect

O=C(NO)c1cnc(N2CCN(S(=O)(=O)c3ccc4ccccc4c3)CC2)nc1
inactive: 1 nM 1.24% | 8.33 nM 2.59% | 100 nM 2.04% | 833.33 nM -16.4% | 10000 nM -22.6%

CC(=O)NC[C@H]1CN(c2ccc(-c3ccc(CNCc4cnn[nH]4)cc3)c(F)c2)C(=O)O1 [radezolid]
inactive: 1 nM -1.38% | 8.33 nM 0.58% | 100 nM 2.16% | 833.33 nM -0.64% | 10000 nM 2.43%

Cc1n[nH]c(C)c1Cc1sc2c(c1C(=O)N1C[C@H](O)CO1)c(=O)n(C)c(=O)n2CC(C)C
inactive: 1 nM 1.42% | 8.33 nM 3.88% | 100 nM 0.66% | 833.33 nM 1.3% | 10000 nM 1.69%

O=C(Oc1cccc2cccnc12)c1ccccc1 [benzoxiquine]
inactive: 1 nM 1.28% | 8.33 nM 1.56% | 100 nM -0.45% | 833.33 nM -1.05% | 10000 nM -3.29%

O=C1C2CCN(CC2)C1(CO)CO
inactive: 1 nM -0.42% | 8.33 nM 1.99% | 100 nM 3.09% | 833.33 nM 2.96% | 10000 nM 5.06%

O=C(O)CC1CC(c2ccccc2)=NO1 (stereo not given)
inactive: 1 nM -0.73% | 8.33 nM 0.07% | 100 nM -0.78% | 833.33 nM 2.86% | 10000 nM 0.36%

OCCCNc1ccccc1 [3-anilinopropan-1-ol]
inactive: 1 nM -0.17% | 8.33 nM 2.09% | 100 nM -0.59% | 833.33 nM -0.07% | 10000 nM 1.39%

Cc1ccc(-c2ncn(-c3ccc(Nc4nccc(-c5cccc(N6CCOCC6)c5)n4)cc3)n2)cn1
inactive: 1 nM -4.9% | 8.33 nM -4.6% | 100 nM -3.08% | 833.33 nM -5.23% | 10000 nM -2.89%

CCS(=O)(=O)c1ccc2oc(-c3ccc4ccccc4c3)nc2c1 [ezutromid]
inactive: 1 nM 3.38% | 8.33 nM 0.67% | 100 nM -1.92% | 833.33 nM 2.64% | 10000 nM 1.18%

CCC(=O)N[C@@H]1Cc2ccccc2[C@H](c2ccccc2)C1
inactive: 1 nM 1.13% | 8.33 nM 2.8% | 100 nM 2.79% | 833.33 nM 3.72% | 10000 nM 2.13%

O=C(/C=C\n1cnc(-c2cc(C(F)(F)F)cc(C(F)(F)F)c2)n1)N1CC(F)(F)C1
inactive: 1 nM 2.37% | 8.33 nM -1.09% | 100 nM -2.84% | 833.33 nM -7.74% | 10000 nM -16.6%

O=C(O)COc1ccc(OCCNC[C@H](O)COc2ccccc2)cc1
inactive: 1 nM -0.61% | 8.33 nM -0.47% | 100 nM -1.08% | 833.33 nM 0.26% | 10000 nM 1.07%

C/C(=N\Nc1nnc2c(n1)[nH]c1c(C)cccc12)c1ccccn1
inactive: 1 nM 0.125% | 8.33 nM -0.485% | 100 nM 1.94% | 833.33 nM 1.06% | 10000 nM -7.81%

Nc1nccc2c1ncn2[C@@H]1O[C@H](CO)[C@@H](O)[C@@H]1O [3-deazaadenosine]
inactive: 1 nM -0.84% | 8.33 nM -2% | 100 nM -2.27% | 833.33 nM -0.63% | 10000 nM -2.6%

O=C(O)CNC(=O)C1C(=O)N(C2CCCCC2)C(=O)N(C2CCCCC2)C1=O [daprodustat]
inactive: 1 nM -0.26% | 8.33 nM 1.23% | 100 nM 2.21% | 833.33 nM 2.38% | 10000 nM -0.29%

CN(C)CCN1C(=O)c2cccc3cc(NC(N)=O)cc(c23)C1=O [unbs-5162]
inactive: 1 nM -0.12% | 8.33 nM 4.76% | 100 nM 2.53% | 833.33 nM 0.4% | 10000 nM -2.03%

O=c1ccn([C@@H]2O[C@H](CO)[C@@H](O)[C@H]2O)c(=O)[nH]1 [uridine]
inactive: 1 nM 0.24% | 8.33 nM 0.14% | 100 nM 0.2% | 833.33 nM -1.16% | 10000 nM 2.27%

Oc1cc(O)c2c(c1)O[C@H](c1ccc(O)c(O)c1)[C@@H](O)C2 [cianidanol]
inactive: 1 nM -1.29% | 8.33 nM 0.71% | 100 nM -1.15% | 833.33 nM -0.95% | 10000 nM -2.3%

CN1CCN(CC/C=C2/c3ccccc3Sc3ccc(S(=O)(=O)N(C)C)cc32)CC1 [thiothixene]
inactive: 1 nM -3.86% | 8.33 nM -3.67% | 100 nM -4.39% | 833.33 nM -3.71% | 10000 nM 14%
